Experimental data taken from publication PMC7862700, “An all-to-all approach to the identification of sequence-specific readers for epigenetic DNA modifications on cytosine”.

Assays:
Assay in all cases: DAPPL (digital affinity profiling via proximity ligation, sequencing); 10 mM Tris-HCl pH 7.5, 50 mM NaCl, 1 mM DTT, 4% glycerol, room temperature, 30 min; GST-TFs on glutathione beads, 16-mer random dsDNA library, 0.1% formaldehyde crosslink after washing; high values mean tight binding
FLI1 = target: T1, FLI1 (Homo sapiens, UniProt Q01543 1-452); details: protein: recombinant; tags: N-terminal GST; dsDNA, one strand shown
T1 sequence: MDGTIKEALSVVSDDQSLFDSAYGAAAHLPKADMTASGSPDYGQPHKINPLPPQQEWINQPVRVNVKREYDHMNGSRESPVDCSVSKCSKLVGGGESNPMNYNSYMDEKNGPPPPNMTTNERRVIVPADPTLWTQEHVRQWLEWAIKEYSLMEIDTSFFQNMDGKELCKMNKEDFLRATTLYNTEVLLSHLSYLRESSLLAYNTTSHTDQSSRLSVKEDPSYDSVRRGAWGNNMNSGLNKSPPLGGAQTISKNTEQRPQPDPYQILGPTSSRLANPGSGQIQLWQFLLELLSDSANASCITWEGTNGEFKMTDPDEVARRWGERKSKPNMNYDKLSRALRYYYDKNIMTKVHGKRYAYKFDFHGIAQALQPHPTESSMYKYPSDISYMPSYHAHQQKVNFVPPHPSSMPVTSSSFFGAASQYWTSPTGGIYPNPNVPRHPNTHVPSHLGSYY
Summary of the method: (§1)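 Pools were built from human transcription factors expressed in yeast as GST fusions, captured on glutathione beads and DNA-barcoded, along with a tag-only sample. Incubation with 200 nmole of a 16-mer random double-stranded DNA library lasted 30 min at room temperature in Tris/NaCl/DTT/glycerol buffer, and was followed by washing, 0.1% formaldehyde crosslinking, proximity ligation, PCR amplification and Illumina NextSeq500 sequencing. Binding signal is the quotient of each hexamer's read frequency for a factor and its frequency for the tag-only sample.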

ELK1 = target: T2, ELK1 (Homo sapiens, UniProt P19419 1-428); details: protein: recombinant; tags: N-terminal GST; dsDNA, one strand shown
T2 sequence: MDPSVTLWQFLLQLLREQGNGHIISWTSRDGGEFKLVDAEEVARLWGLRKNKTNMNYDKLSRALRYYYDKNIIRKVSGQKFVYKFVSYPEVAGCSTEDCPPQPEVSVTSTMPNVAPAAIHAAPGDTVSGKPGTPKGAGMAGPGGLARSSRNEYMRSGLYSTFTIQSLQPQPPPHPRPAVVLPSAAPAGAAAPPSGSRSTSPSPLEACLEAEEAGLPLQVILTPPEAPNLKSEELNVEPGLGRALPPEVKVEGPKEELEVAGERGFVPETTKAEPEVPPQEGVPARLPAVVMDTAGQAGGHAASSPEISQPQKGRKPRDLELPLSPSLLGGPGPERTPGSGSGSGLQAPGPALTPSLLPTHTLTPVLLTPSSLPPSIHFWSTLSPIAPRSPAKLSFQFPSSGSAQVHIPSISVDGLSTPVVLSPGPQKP
Summary of the method: as §1

GABPA = target: T3, GABPA (Homo sapiens, UniProt Q06546 1-454); details: protein: recombinant; tags: N-terminal GST; dsDNA, one strand shown
T3 sequence: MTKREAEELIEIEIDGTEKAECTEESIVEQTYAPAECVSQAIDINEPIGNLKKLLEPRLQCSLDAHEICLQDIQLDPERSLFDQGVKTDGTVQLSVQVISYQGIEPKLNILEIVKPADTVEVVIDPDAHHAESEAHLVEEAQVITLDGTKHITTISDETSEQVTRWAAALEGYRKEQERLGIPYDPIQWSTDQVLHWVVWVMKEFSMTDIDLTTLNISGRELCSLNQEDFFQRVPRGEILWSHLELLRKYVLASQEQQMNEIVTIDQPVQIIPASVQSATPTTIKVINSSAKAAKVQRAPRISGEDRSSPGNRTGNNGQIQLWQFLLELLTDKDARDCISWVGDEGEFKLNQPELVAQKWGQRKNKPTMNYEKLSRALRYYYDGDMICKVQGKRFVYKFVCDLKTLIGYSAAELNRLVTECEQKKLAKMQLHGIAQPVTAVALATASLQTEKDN
Summary of the method: as §1

ERG = target: T4, ERG (Homo sapiens, UniProt P11308 1-479); details: protein: recombinant; tags: N-terminal GST; dsDNA, one strand shown
T4 sequence: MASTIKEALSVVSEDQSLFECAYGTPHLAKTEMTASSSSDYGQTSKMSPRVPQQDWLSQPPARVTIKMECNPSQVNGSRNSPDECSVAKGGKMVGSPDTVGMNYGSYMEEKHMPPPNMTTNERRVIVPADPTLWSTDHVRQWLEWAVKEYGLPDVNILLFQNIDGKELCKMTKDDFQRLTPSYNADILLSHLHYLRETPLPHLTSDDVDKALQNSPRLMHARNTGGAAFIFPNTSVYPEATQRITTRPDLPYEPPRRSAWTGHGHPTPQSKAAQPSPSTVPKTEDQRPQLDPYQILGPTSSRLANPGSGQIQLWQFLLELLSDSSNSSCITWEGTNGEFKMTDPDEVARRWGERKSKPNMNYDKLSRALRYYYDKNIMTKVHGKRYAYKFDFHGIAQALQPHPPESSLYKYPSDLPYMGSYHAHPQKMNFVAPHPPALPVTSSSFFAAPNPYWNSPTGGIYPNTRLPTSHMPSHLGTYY
Summary of the method: as §1

ELF1 = ELF1 (Homo sapiens, UniProt P32519 1-619); details: protein: recombinant; tags: N-terminal GST; dsDNA, one strand shown
Sequence of ELF1 (P32519 whole entry): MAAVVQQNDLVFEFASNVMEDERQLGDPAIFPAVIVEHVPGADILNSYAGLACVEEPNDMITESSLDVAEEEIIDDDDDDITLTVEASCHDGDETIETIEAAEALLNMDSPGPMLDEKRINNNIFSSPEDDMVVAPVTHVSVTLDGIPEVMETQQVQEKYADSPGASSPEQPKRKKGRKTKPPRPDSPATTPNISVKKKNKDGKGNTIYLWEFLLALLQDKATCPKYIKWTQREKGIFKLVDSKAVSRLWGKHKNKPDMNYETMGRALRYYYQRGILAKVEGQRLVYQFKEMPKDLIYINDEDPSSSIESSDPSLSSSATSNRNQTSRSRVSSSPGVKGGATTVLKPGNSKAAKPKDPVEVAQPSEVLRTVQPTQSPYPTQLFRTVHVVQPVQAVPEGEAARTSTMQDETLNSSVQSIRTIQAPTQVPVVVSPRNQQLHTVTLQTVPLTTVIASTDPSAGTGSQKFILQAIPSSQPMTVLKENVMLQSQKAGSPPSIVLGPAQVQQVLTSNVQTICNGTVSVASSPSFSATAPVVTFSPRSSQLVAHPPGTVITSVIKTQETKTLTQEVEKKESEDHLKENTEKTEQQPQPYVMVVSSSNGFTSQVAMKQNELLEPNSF
Summary of the method: as §1

EHF = target: T5, EHF (Homo sapiens, UniProt Q9NZC4 1-300); details: protein: recombinant; tags: N-terminal GST; dsDNA, one strand shown
T5 sequence: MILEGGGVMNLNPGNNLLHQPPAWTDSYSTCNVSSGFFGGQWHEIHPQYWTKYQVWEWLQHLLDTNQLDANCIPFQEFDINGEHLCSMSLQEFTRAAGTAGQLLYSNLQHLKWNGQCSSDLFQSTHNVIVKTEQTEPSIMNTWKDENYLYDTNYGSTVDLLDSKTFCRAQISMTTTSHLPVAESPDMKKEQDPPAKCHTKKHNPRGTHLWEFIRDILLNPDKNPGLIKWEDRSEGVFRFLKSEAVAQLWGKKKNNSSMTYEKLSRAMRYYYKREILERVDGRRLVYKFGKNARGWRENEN
Summary of the method: as §1

SPI1 = SPI1 (Homo sapiens, UniProt P17947 1-270); details: protein: recombinant; tags: N-terminal GST; dsDNA, one strand shown
Summary of the method: as §1

SPIB = SPIB (Homo sapiens, UniProt Q01892 1-262); details: protein: recombinant; tags: N-terminal GST; dsDNA, one strand shown
Sequence of SPIB (Q01892 whole entry): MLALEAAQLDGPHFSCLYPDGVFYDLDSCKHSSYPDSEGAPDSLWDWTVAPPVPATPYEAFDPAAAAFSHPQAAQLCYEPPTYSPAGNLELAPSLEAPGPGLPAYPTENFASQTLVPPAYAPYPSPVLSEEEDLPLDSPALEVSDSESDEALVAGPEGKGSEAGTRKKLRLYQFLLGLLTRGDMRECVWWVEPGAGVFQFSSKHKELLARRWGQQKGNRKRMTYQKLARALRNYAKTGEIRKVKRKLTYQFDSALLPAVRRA
Summary of the method: as §1

ELK3 = target: T6, ELK3 (Homo sapiens, UniProt P41970 1-407); details: protein: recombinant; tags: N-terminal GST; dsDNA, one strand shown
T6 sequence: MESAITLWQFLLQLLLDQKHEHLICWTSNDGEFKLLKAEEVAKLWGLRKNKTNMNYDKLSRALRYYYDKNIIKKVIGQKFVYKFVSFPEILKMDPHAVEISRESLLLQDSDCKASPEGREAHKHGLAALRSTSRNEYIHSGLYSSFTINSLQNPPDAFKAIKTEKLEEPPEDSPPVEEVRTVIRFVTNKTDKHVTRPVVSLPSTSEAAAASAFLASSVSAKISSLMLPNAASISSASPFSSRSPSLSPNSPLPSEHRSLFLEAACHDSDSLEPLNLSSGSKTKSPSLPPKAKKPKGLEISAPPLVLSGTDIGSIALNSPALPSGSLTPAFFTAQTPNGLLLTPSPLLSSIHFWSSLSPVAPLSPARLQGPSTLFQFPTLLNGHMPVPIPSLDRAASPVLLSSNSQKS
Summary of the method: as §1

ETV5 = ETV5 (Homo sapiens, UniProt P41161 1-510); details: protein: recombinant; tags: N-terminal GST; dsDNA, one strand shown
Sequence of ETV5 (P41161 whole entry): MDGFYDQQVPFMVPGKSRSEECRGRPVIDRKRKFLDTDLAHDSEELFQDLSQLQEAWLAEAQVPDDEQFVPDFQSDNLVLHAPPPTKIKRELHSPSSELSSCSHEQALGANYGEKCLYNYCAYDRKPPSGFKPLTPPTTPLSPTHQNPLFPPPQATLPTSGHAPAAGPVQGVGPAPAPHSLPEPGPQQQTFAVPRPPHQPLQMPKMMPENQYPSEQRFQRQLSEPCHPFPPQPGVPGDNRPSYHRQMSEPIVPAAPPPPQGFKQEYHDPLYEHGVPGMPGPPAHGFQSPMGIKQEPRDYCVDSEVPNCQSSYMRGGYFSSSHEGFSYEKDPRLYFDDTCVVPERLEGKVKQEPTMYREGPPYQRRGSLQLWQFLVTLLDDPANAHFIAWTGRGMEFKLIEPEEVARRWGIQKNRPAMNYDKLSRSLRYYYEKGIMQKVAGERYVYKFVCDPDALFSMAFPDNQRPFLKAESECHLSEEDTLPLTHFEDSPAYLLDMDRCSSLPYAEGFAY
Summary of the method: as §1

HSF1 = HSF1 (Homo sapiens, UniProt Q00613 1-529); details: protein: recombinant; tags: N-terminal GST; chain copies: 3; dsDNA, one strand shown
Sequence of HSF1 (Q00613 whole entry): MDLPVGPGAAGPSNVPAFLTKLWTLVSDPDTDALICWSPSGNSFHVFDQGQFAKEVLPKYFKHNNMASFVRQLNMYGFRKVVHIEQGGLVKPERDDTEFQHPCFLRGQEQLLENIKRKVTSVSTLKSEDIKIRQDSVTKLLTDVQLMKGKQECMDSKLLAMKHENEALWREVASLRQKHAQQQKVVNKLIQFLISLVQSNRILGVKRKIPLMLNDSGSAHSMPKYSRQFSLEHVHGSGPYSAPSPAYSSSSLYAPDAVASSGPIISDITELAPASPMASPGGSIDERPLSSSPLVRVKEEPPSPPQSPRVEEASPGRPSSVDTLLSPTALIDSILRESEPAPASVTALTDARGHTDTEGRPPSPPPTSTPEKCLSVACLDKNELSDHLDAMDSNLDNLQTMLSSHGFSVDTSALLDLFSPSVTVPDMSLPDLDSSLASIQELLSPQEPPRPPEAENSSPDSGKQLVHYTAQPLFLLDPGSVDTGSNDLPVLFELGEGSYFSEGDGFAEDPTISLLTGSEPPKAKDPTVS
Summary of the method: as §1

SPIC = target: T7, SPIC (Homo sapiens, UniProt Q8N5J4 1-248); details: protein: recombinant; tags: N-terminal GST; dsDNA, one strand shown
T7 sequence: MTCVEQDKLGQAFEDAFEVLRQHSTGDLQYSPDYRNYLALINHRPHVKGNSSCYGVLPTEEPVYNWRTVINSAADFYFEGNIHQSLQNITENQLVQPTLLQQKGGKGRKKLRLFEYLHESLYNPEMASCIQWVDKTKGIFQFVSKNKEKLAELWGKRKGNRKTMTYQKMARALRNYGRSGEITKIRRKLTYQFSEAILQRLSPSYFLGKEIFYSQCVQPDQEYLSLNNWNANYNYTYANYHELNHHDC
Summary of the method: as §1

ELF4 = ELF4 (Homo sapiens, UniProt Q99607 1-663); details: protein: recombinant; tags: N-terminal GST; dsDNA, one strand shown
Sequence of ELF4 (Q99607 whole entry): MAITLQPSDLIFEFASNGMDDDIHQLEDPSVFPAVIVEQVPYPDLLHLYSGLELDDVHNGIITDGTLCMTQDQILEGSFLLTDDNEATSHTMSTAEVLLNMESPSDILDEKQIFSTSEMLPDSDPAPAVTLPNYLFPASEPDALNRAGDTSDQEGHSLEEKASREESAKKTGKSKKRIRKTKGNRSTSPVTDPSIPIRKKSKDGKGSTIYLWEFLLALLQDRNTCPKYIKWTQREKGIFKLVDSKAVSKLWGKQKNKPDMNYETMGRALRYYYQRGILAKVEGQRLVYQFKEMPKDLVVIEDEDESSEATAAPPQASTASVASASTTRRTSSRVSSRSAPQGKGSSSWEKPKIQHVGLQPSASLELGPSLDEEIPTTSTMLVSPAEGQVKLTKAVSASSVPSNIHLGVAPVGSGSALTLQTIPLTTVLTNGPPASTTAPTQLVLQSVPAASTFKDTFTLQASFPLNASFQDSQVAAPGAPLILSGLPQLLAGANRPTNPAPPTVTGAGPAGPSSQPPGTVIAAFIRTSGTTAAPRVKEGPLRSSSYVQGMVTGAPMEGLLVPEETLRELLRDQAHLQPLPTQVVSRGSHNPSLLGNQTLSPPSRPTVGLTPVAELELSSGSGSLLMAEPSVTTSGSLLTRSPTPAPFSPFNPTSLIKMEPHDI
Summary of the method: as §1

ELK4 = target: T8, ELK4 (Homo sapiens, UniProt P28324-2 1-405); details: protein: recombinant; tags: N-terminal GST; dsDNA, one strand shown
T8 sequence: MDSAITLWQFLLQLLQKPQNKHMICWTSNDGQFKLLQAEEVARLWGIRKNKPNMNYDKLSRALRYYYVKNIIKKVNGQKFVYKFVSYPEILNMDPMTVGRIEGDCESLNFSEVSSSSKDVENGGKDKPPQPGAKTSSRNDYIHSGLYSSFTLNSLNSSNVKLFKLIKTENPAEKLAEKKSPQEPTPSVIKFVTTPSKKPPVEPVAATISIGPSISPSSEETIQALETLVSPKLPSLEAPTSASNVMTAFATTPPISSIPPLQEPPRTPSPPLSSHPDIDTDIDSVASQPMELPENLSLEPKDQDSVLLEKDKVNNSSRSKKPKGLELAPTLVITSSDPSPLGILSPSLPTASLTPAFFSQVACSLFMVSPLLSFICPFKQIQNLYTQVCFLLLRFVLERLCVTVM
Summary of the method: as §1

ETV2 = target: T9, ETV2 (Homo sapiens, UniProt O00321 1-342); details: protein: recombinant; tags: N-terminal GST; dsDNA, one strand shown
T9 sequence: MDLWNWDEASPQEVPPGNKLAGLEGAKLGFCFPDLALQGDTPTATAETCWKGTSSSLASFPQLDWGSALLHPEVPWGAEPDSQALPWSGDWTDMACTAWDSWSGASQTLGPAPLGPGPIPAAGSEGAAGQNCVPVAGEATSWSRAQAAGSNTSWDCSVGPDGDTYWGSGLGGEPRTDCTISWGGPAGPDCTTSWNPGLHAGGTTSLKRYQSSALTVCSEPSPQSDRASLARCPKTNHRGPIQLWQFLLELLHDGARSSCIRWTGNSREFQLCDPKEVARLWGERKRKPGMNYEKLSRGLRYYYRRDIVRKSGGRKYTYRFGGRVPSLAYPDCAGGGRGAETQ
Summary of the method: as §1

ELF3 = target: T10, ELF3 (Homo sapiens, UniProt P78545 1-371); details: protein: recombinant; tags: N-terminal GST; dsDNA, one strand shown
T10 sequence: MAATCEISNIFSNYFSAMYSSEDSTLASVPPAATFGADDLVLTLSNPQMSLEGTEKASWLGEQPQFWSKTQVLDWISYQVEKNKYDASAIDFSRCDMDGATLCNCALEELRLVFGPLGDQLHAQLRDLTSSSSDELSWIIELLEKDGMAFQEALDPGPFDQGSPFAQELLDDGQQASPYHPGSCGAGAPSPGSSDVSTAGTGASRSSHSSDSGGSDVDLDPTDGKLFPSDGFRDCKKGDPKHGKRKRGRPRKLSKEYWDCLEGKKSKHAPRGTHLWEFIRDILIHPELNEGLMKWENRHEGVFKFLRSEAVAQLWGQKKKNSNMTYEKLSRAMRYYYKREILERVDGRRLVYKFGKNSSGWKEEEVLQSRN
Summary of the method: as §1

ETV1 = ETV1 (Homo sapiens, UniProt P50549 1-477); details: protein: recombinant; tags: N-terminal GST; dsDNA, one strand shown
Sequence of ETV1 (P50549 whole entry): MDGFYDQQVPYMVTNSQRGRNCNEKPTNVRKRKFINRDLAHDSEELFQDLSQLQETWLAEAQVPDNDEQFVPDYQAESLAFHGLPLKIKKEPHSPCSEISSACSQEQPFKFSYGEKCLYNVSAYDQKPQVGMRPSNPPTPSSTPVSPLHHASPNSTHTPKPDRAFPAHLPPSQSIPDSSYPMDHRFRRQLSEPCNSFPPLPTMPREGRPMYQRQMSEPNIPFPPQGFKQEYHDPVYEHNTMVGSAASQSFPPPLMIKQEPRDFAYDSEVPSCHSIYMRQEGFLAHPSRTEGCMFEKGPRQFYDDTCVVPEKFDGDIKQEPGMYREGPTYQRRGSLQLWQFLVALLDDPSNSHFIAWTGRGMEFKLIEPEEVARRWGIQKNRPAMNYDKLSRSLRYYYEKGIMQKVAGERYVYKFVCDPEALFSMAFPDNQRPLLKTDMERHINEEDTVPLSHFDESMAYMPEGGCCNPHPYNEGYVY
Summary of the method: as §1

TGCGTT
binding signal (FLI1): 1.04 fold enrichment (6-mer frequency, TF over GST control) | binding signal (ELK1): 1.09 fold enrichment (6-mer frequency, TF over GST control) | binding signal (GABPA): 1.17 fold enrichment (6-mer frequency, TF over GST control) | binding signal (ERG): 1.12 fold enrichment (6-mer frequency, TF over GST control) | binding signal (ELF1): 1.12 fold enrichment (6-mer frequency, TF over GST control) | binding signal (EHF): 1.08 fold enrichment (6-mer frequency, TF over GST control) | binding signal (SPI1): 1.1 fold enrichment (6-mer frequency, TF over GST control) | binding signal (SPIB): 1.11 fold enrichment (6-mer frequency, TF over GST control) | binding signal (ELK3): 1.13 fold enrichment (6-mer frequency, TF over GST control) | binding signal (ETV5): 1.07 fold enrichment (6-mer frequency, TF over GST control) | binding signal (HSF1): 1 fold enrichment (6-mer frequency, TF over GST control) | binding signal (SPIC): 1.13 fold enrichment (6-mer frequency, TF over GST control) | binding signal (ELF4): 1.05 fold enrichment (6-mer frequency, TF over GST control) | binding signal (ELK4): 1.19 fold enrichment (6-mer frequency, TF over GST control) | binding signal (ETV2): 1.16 fold enrichment (6-mer frequency, TF over GST control) | binding signal (ELF3): 1.25 fold enrichment (6-mer frequency, TF over GST control) | binding signal (ETV1): 1.02 fold enrichment (6-mer frequency, TF over GST control)
